# Test results taken from ChEMBL document CHEMBL3988442, “University of Dundee, Small-Polar-MMV Screening Library” (2021).
# Among all 48,000 compounds or so, about 13,000 (27%) showed an effect of 50% or more. Some of the results follow.
# System: Wolbachia pipientis
# Test: Anti-Wolbachia Cell-Based Screen
# Type: functional
# Design: scale not given: in the data most compounds retested in dose-response had high values
# Conditions: 5 µM
row,SMILES,Percent Effect
1,CNCC(=O)Nc1ccc(-c2cnc(NCCS(C)(=O)=O)nc2)cc1,99.21%
2,CN1CCCC2(CC1)CCN(C(=O)CCc1ccccc1F)CC2,-19.97%
3,O=c1[nH]nc2c(N3CCOCC3)nccn12,105.6%
4,CC1(Cc2ccc(F)cc2)Cc2cc(C(=O)NCCO)ccc2O1 (centres undefined),96.1%
5,COc1cccc(CNC2CCc3ccc(C)cc32)n1 (centres undefined),12.65%
6,CC(C)c1cc2c(O)nc(CSCC(=O)NCc3ccccn3)nc2s1,-13.17%
7,O=C1Nc2ccccc2CNC12CCN(CC1CC1)CC2,106.1%
8,CN(C)Cc1cnc2n1CCN(C(=O)NCc1ccccc1)CC2.O=C(O)C(F)(F)F,-3.612%
9,CC(Cn1ccnc1)NC(=O)NCCN1CCc2ccccc2C1 (centres undefined),3.376%
10,COc1ccccc1CC(=O)N1CCC(NCc2c[nH]nc2C)CC1,3.473%
11,CCN(Cc1ccc2c(c1)OCO2)C(=O)NC(C)Cn1cccn1 (centres undefined),4.631%
12,Cc1ccc(CNC2(Cc3cc(C(C)(C)O)on3)COC2)o1,-11.3%
13,COc1nccnc1-c1cc(NC2CCNCC2)nc2[nH]ccc12,-9.475%
14,Cn1cc(Br)cc(NC(=O)CC(C)(C)C)c1=O,3.241%
15,CC(C)C[C@H](NC(=O)Cc1csc(-c2cccc(Cl)c2)n1)C(=O)O,111.7%
16,COCC(=O)N1CCN(C)C(=O)C(Cc2ccc(-c3cccs3)cc2)C1 (centres undefined),126.7%
17,c1ccc(COCCN2CCc3[nH]cnc3C2c2ccco2)cc1 (centres undefined),-0.996%
18,O=C(c1ccnnc1)N1CC[C@H](OCC2CC2)[C@@H]1Cc1ccncc1,0.4029%
19,Cc1nc(C)n(CC2CCCN(CCCc3ccccc3)C2)n1 (centres undefined),82.12%
20,CC(C)(C)c1nnc(CN2CCC(c3cc4ccccc4[nH]3)CC2)o1,4.334%
21,COCCNc1ccccc1CNC(=O)NCc1cnc(C)s1,-0.4507%
22,O=C1[C@H]2CN(c3ncc(F)cn3)C[C@H]2CN1CC1CC1,15.28%
23,COC(C)c1nc(CN2CCCNCC2)cs1 (centres undefined),4.679%

row,SMILES,Percent Effect
1,N#Cc1ccccc1CN1CCCC(c2nccn2CC2CC2)C1 (centres undefined),7.864%
2,Cc1cnn(CCC(=O)N2C[C@H]3CC[C@@H]2CN(CC(=O)N(C)C)C3)c1,-5.732%
3,CCc1c(C(=O)O)nnn1-c1cc(C)ccc1C,72.77%
4,CN1N=C(C(=O)N2CCCN(c3ncccc3C#N)CC2)CCC1=O,-11.38%
5,Cn1cc(C2CCCN2C(=O)Cc2coc(-c3ccccc3)n2)cn1 (centres undefined),-3.572%
6,COc1ccccc1N1CC(NC(=O)Cn2cc(C(C)C)nn2)CC1=O (centres undefined),82.88%
7,CCN(CC)c1ccc(CNC(=O)c2ccccn2)cn1,19.52%
8,COc1ccc(S(=O)(=O)NCCCc2ccc(N(C)C)cc2)cc1Cl,10.52%
9,CCc1nc(CNC2CCN(c3ccc(OC)cc3)CC2)cs1,-5.711%
10,CCn1cnnc1CNC(=O)N1CCN(c2ccccc2Cl)CC1,101.2%
11,CCN1CCN(C(=O)c2scnc2C)CC1,114.5%
12,CS(=O)(=O)N1CC(c2nc[nH]n2)c2cc(C(=O)NC3CCCC3)ccc21 (centres undefined),0.6803%
13,Cc1n[nH]c(C)c1S(=O)(=O)N(C)Cc1nn(C)c(Cl)c1Cl,0.7109%
14,COCC1Cn2nnc(-c3cnn(C)c3)c2CN1Cc1cccs1.O=C(O)C(F)(F)F (centres undefined),105.4%
15,CC(=O)NCC(=O)N(CCN1CCOCC1)Cc1ccco1,-7.485%
16,CC(C)C(NC(=O)NCC1(CO)CC1)c1nnc2n1CCC2 (centres undefined),14.94%
17,O=S(=O)(NCc1ccccc1)NCc1nc(-c2ccncc2)n[nH]1,-34.55%
18,N#Cc1ccc(N2CCCN(CC(N)=O)CC2)cc1,-2.311%
19,CC(C)Cn1cnc(S(=O)(=O)NCCc2nnc3ccccn23)c1,8.202%
20,CC(=O)NC1CCN(C(=O)Nc2cccc(SC(F)F)c2)CC1,-5.711%
21,O=C(c1cn(-c2ccccc2Cl)nn1)N1CCCSCC1,0.4154%
22,Cc1nnc(N2C[C@H](C(=O)NCC3CC3)[C@@H]3CCO[C@@H]3C2)s1.O=C(O)C(F)(F)F,0.08379%
23,COc1c(C2CCCN2Cc2nc(-c3ccco3)no2)c(C)nn1C (centres undefined),131.1%

row,SMILES,Percent Effect
1,O=C(Cc1cccs1)N1CCCC(CNS(=O)(=O)Cc2ccccc2)C1 (centres undefined),-8.788%
2,CSc1c[nH]nc1NS(=O)(=O)c1ccc(C)c(C)c1,4.625%
3,CCN(CC)CC1CN(Cc2ccc(C)s2)Cc2nccn2C1.O=C(O)C(F)(F)F.O=C(O)C(F)(F)F (centres undefined),-7.962%
4,Cc1nc2ccccc2nc1CN1CCCC1c1c(C)nn(C)c1C (centres undefined),2.386%
5,O=c1cc(Cn2ccnc2)nc2n1CCCN(Cc1ccsc1)C2,9.464%
6,COc1cccc(COCC(=O)N2CCCC(c3nncn3C)C2)c1 (centres undefined),-0.5429%
7,O=C(c1cncc(N2CCC3(CCNCC3)CC2)n1)N1CCCC1,1.429%
8,Cl.O=C(C1CC1)N1CCc2ccccc2C12CCNCC2,85.13%
9,O=C(CC1CC1)NCc1cn2c(n1)CN(Cc1cccnc1)CC2.O=C(O)C(F)(F)F.O=C(O)C(F)(F)F,-16.83%
10,O=C(Cc1cccs1)NC1CCN(c2cccc(F)c2)CC1,-15.75%
11,Cn1c(=O)c2sccc2n(CC(=O)Nc2cccc(Cl)c2)c1=O,134.9%
12,CCOCCNC(=O)c1cccnc1N1CCCC1c1ccccn1 (centres undefined),122.4%
13,O=C(N[C@@H]1CC[C@@H](N2CCCC2)[C@@H]1O)c1cc2ccccc2[nH]1,132.3%
14,O=C(O)C(F)(F)F.O=C(O)C(F)(F)F.c1cn2c(n1)CN(CC1CC1)CC(CN1CCOCC1)C2 (centres undefined),13.29%
15,CN(Cc1ccccc1F)C(=O)c1ccoc1,5.435%
16,CC(C)Cc1nc(NC(=O)c2cccnc2)n[nH]1,118.7%
17,O=C(CC1CCCN1S(=O)(=O)N1CCCCC1)c1cccs1 (centres undefined),-4.447%
18,CC(=O)N1CCN(C(=O)c2sccc2Br)CC1,-5.711%
19,COCc1nccc(C2CCCN(Cc3cccc(C#N)c3)C2)n1 (centres undefined),-9.239%
20,Cc1ccccc1-n1cc(-c2ccnc(N[C@@H](CO)C(C)C)n2)cn1,-0.1007%
21,COCC1Cn2nnc(-c3cnn(C)c3)c2CN1Cc1ccc(C)s1.O=C(O)C(F)(F)F (centres undefined),-9.357%
22,CN1CC(=O)N(c2cnn(C)c2)CC12CCN(Cc1ccccc1)C2.O=C(O)C(F)(F)F.O=C(O)C(F)(F)F (centres undefined),-7.753%
23,O=C(O)c1ccnc(SCc2ccccc2)c1,93.4%
